Results taken from PubChem BioAssay (NCATS).
Several values for one entry are separate records, joined by “and”; a condition that tells them apart may be missing. Equal entries are not always repeated. Records with an inconclusive call do not appear. Activity calls are given as the source filed them. The call rests on the fitted dose curve; in most records, active means well fitted curve in the direction sought with a large enough effect; inconclusive means small, poorly fitted or top-dose-only effect, or another doubt; inactive means no such curve, though single readings can be large; an effect the other way counts as inactive or inconclusive.

Assays:
NIH3T3 = test: qHTS assay to identify novel small-molecules to repurpose for Merkel cell carcinoma treatment (AID 1296009); details: MCC and control cell lines, CellTiter-Glo viability, 72 h; at 44.8 µM (top of the series) unless noted; further: nearly all actives have a fitted effect of over 60% in size
Summary of the method: (§1)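 CellTiter-Glo luminescence after 72 hr compound exposure at 37 degree celsius gave cell viability. Libraries NPC and MIPE were run as 8- and 11-point dose responses; RLUs normalized to DMSO (negative) and no-cell (cytotoxicity) controls.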

C33A = test: Primary qHTS to identify gynecologic anti-cancer compounds using libraries of approved drugs and bioactive compounds (AID 1345084); details: Gynecologic cancer cell panel viability, ATPlite luminescence, 48 h; series mostly up to 57.5 µM; further: nearly all actives have a fitted effect of over 55% in size
Summary of the method: (§2)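 Five-concentration response, 48 h; readout is ATP-driven luciferase luminescence.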

CAOV3 = test: as above; details: Gynecologic cancer cell panel viability, ATPlite luminescence, 48 h; series mostly up to 57.5 µM
Summary of the method: as §2

CASKI = test: as above; details: Gynecologic cancer cell panel viability, ATPlite luminescence, 48 h; series mostly up to 57.5 µM
Summary of the method: as §2

Es-2 = test: as above; details: Gynecologic cancer cell panel viability, ATPlite luminescence, 48 h; series mostly up to 57.5 µM
Summary of the method: as §2

HeLa = test: as above; details: Gynecologic cancer cell panel viability, ATPlite luminescence, 48 h; series mostly up to 57.5 µM
Summary of the method: as §2

Hek293T = test: as above; details: Gynecologic cancer cell panel viability, ATPlite luminescence, 48 h, control line for the selectivity index; series mostly up to 57.5 µM
Summary of the method: as §2

JEG-3 = test: as above; details: Gynecologic cancer cell panel viability, ATPlite luminescence, 48 h; series mostly up to 57.5 µM
Summary of the method: as §2

OV90 = test: as above; details: Gynecologic cancer cell panel viability, ATPlite luminescence, 48 h; series mostly up to 57.5 µM
Summary of the method: as §2

PA-1 = test: as above; details: Gynecologic cancer cell panel viability, ATPlite luminescence, 48 h; series mostly up to 57.5 µM
Summary of the method: as §2

SKOV3 = test: as above; details: Gynecologic cancer cell panel viability, ATPlite luminescence, 48 h; series mostly up to 57.5 µM
Summary of the method: as §2

Tov-21-G = test: as above; details: Gynecologic cancer cell panel viability, ATPlite luminescence, 48 h; series mostly up to 57.5 µM
Summary of the method: as §2

Tov112D = test: as above; details: Gynecologic cancer cell panel viability, ATPlite luminescence, 48 h; series mostly up to 57.5 µM
Summary of the method: as §2

MCC-13 = test: qHTS assay to identify novel small-molecules to repurpose for Merkel cell carcinoma treatment (AID 1296009); details: MCC and control cell lines, CellTiter-Glo viability, 72 h; series mostly up to 46 µM; further: nearly all actives have a fitted effect of over 60% in size
Summary of the method: as §1

MCC-26 = test: as above; details: MCC and control cell lines, CellTiter-Glo viability, 72 h; series mostly up to 46 µM
Summary of the method: as §1

MKL-1 = test: as above; details: MCC and control cell lines, CellTiter-Glo viability, 72 h; series mostly up to 46 µM
Summary of the method: as §1

MKL-2 = test: as above; details: MCC and control cell lines, CellTiter-Glo viability, 72 h; series mostly up to 46 µM
Summary of the method: as §1

UISO = test: as above; details: MCC and control cell lines, CellTiter-Glo viability, 72 h; series mostly up to 46 µM
Summary of the method: as §1

WaGa = test: as above; details: MCC and control cell lines, CellTiter-Glo viability, 72 h; series mostly up to 46 µM
Summary of the method: as §1

[1] = Drug repurposing screens with cells derived from glioblastoma tumor samples (AID 1345199); details: GBM patient neurospheres viability, ATP luminescence, 48 h; further: nearly all actives have a fitted effect of over 40% in size
Summary of the method: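 Primary testing used CD133+ neurospheres from four GBM patients, seven concentrations, 48 h exposure and ATP-based viability; confirmation added three slower-growing patient lines.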
On the % scale 0 is the no-effect control and ±100 the full control effect.

CC(=O)c1c(C)cc(O)cc1O[C@@H]1O[C@H](CO)[C@@H](O)[C@H](O)[C@H]1O
inactive: outcome (NIH3T3) | Potency (C33A) | Potency (CAOV3) | Potency (CASKI) | Potency (Es-2) | Potency (HeLa) | Potency (Hek293T) | Potency (JEG-3) | Potency (OV90) | Potency (PA-1) | Potency (SKOV3) | Potency (Tov-21-G) | Potency (Tov112D)

COc1c2c(c(C)c3c1C(=O)OC3)OC1(C)CC(O)C3(O)C(C)(C)OC(=O)CCC3(C)C1C2 (centres undefined)
inactive: outcome (NIH3T3) inactive [at 17.4 µM] | Potency (C33A) | Potency (CAOV3) | Potency (CASKI) | Potency (Es-2) | Potency (HeLa) | Potency (Hek293T) | Potency (JEG-3) | Potency (OV90) | Potency (PA-1) | Potency (SKOV3) | Potency (Tov-21-G) | Potency (Tov112D)

O=C(O)CCc1cccc(O[C@@H]2O[C@H](CO)[C@@H](O)[C@H](O)[C@H]2O)c1O
inactive: outcome (NIH3T3) | Potency (C33A) | Potency (CAOV3) | Potency (CASKI) | Potency (Es-2) | Potency (HeLa) | Potency (Hek293T) | Potency (JEG-3) | Potency (OV90) | Potency (PA-1) | Potency (SKOV3) | Potency (Tov-21-G) | Potency (Tov112D)

C[C@]12CCC(=O)C=C1[C@@H](O)C[C@@H]1[C@@H]2[C@@H](O)C[C@@]2(C)[C@H]1CC[C@]2(O)C(=O)CO
inactive: outcome (NIH3T3) | Potency (C33A) | Potency (CAOV3) | Potency (CASKI) | Potency (Es-2) | Potency (HeLa) | Potency (Hek293T) | Potency (JEG-3) | Potency (OV90) | Potency (PA-1) | Potency (SKOV3) | Potency (Tov-21-G) | Potency (Tov112D)

C/C=C/C1=CC2=C(CO1)C(=O)[C@](C)(O)[C@H](OC(=O)c1c(O)cc(OC)c(O)c1C)C2
inactive: outcome (NIH3T3) inactive [at 17.4 µM] | Potency (C33A) | Potency (CAOV3) | Potency (CASKI) | Potency (Es-2) | Potency (HeLa) | Potency (Hek293T) | Potency (JEG-3) | Potency (OV90) | Potency (PA-1) | Potency (SKOV3) | Potency (Tov-21-G) | Potency (Tov112D)

C/C1=C\C[C@H](O[C@@H]2O[C@H](CO)[C@@H](O)[C@H](O)[C@H]2O)/C(C)=C/[C@H]2OC(=O)[C@H](C)[C@@H]2CC1
inactive: outcome (NIH3T3) inactive [at 17.4 µM] | Potency (C33A) | Potency (CAOV3) | Potency (CASKI) | Potency (Es-2) | Potency (HeLa) | Potency (Hek293T) | Potency (JEG-3) | Potency (OV90) | Potency (PA-1) | Potency (SKOV3) | Potency (Tov-21-G) | Potency (Tov112D)

CC(=O)N(O)CCCCCN1C(=O)CCC1=O
inactive: outcome (NIH3T3) | Potency (C33A) | Potency (CAOV3) | Potency (CASKI) | Potency (Es-2) | Potency (HeLa) | Potency (Hek293T) | Potency (JEG-3) | Potency (OV90) | Potency (PA-1) | Potency (SKOV3) | Potency (Tov-21-G) | Potency (Tov112D)

C[C@]12CCC[C@](C)(C(=O)O)C1CCC13C=C(CO)C(CCC12)C3 (some centres undefined)
inactive: outcome (NIH3T3) | Potency (C33A) | Potency (CAOV3) | Potency (CASKI) | Potency (Es-2) | Potency (HeLa) | Potency (Hek293T) | Potency (JEG-3) | Potency (OV90) | Potency (PA-1) | Potency (SKOV3) | Potency (Tov-21-G) | Potency (Tov112D)

CC(=O)OC(CSC1CCC(=O)OC(C)CCC(=O)C1)C(=O)O (centres undefined)
inactive: outcome (NIH3T3) | Potency (C33A) | Potency (CAOV3) | Potency (CASKI) | Potency (Es-2) | Potency (HeLa) | Potency (Hek293T) | Potency (JEG-3) | Potency (OV90) | Potency (PA-1) | Potency (SKOV3) | Potency (Tov-21-G) | Potency (Tov112D)

CC(=O)OC(C)OC(=O)C(C)c1ccc(-c2ccccc2)c(F)c1 (centres undefined)
inactive: outcome (MCC-13) | outcome (MCC-26) | outcome (MKL-1) | outcome (MKL-2) | outcome (NIH3T3) | outcome (UISO) | outcome (WaGa) | Potency (C33A) | Potency (CAOV3) | Potency (CASKI) | Potency (Es-2) | Potency (HeLa) | Potency (Hek293T) | Potency (JEG-3) | Potency (OV90) | Potency (PA-1) | Potency (SKOV3) | Potency (Tov-21-G) | Potency (Tov112D) | activity, negative = cell killing ([1]; at 45.9 µM (top of the series), tumour line B) 13.2% and -1.22% | activity, negative = cell killing ([1]; at 45.9 µM (top of the series), tumour line D) 13.1% and -23.3% | activity, negative = cell killing ([1]; at 46 µM (top of the series), tumour line A) -17.1% | activity, negative = cell killing ([1]; at 46.1 µM (top of the series), tumour line C) 1.46% and -25.4%

COc1cc(-c2cccc(O)c2)cc2c1OCO2
inactive: outcome (NIH3T3) | Potency (C33A) | Potency (CAOV3) | Potency (CASKI) | Potency (Es-2) | Potency (HeLa) | Potency (Hek293T) | Potency (JEG-3) | Potency (OV90) | Potency (PA-1) | Potency (SKOV3) | Potency (Tov-21-G) | Potency (Tov112D)

O=C(/C=C/c1ccc(O)cc1)OC[C@H]1O[C@@H](OC(=O)/C=C/c2ccccc2)[C@H](O)[C@@H](O)[C@@H]1O
inactive: outcome (NIH3T3) inactive [at 17.4 µM] | Potency (C33A) | Potency (CAOV3) | Potency (CASKI) | Potency (Es-2) | Potency (HeLa) | Potency (Hek293T) | Potency (JEG-3) | Potency (OV90) | Potency (PA-1) | Potency (SKOV3) | Potency (Tov-21-G) | Potency (Tov112D)

C=C1C[C@@]23CC[C@@H]4[C@](C)(C(=O)O)CCC[C@@]4(C)C2=CC[C@H]1C3
inactive: outcome (NIH3T3) | Potency (C33A) | Potency (CAOV3) | Potency (CASKI) | Potency (Es-2) | Potency (HeLa) | Potency (Hek293T) | Potency (JEG-3) | Potency (OV90) | Potency (PA-1) | Potency (SKOV3) | Potency (Tov-21-G) | Potency (Tov112D)
